Screens as filed in PubChem BioAssay.
p53null 39C kill: kills p53 null cells at the nonpermissive temperature | H1299 p53-null (neo) cells, 39C, ATPlite viability, 24 h | Potency, µM (top dose mostly 46.1 µM), without a hit: top-dose activity, negative = cell killing, hits mostly cytotoxic | actives 0.97% (n = 55,000) | AID 904;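 note: potency is the fitted concentration of half-maximal effect; 0% = DMSO only and -100% = full killing by 100 µM tamoxifen; nearly all actives have a fitted effect of over 50% in size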
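Concentration-response (up to 46 uM) was run for 24 h at the nonpermissive 39C on H1299-p53A138V or H1299-neo cells. ATP content was measured with ATPlite luminescence. AC50 values were Hill-modeled after normalizing between DMSO and 100 uM tamoxifen killing.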
p53null 32C tox: kills p53 null cells at the permissive temperature; actives 0.62% (n = 55,000); H1299-neo p53 null cells, ATP luminescence, 24 h, 32C; Potency, µM (doses to about 46.1 µM), inactives show top-dose activity change, negative = cytotoxicity, usual class: cytotoxic;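 note: potency is the fitted concentration of half-maximal effect; 0% = DMSO only and -100% = full killing by 100 µM tamoxifen; nearly all actives have a fitted effect of over 55% in size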
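Cells lacking p53 (H1299-neo) are plated at 600 per well and allowed to settle overnight at 37C. Test compounds (up to 46 uM) are added and held 24 hours at 32C, then ATP is quantified by luminescence.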
S16 viability: toxic to S16 Pmp22-F2sN Schwann cells. AID 1508642. actives 0.48% (n = 43,000). Potency, µM (series often up to 57.5 µM), for inactives: at the top dose activity change, negative = cytotoxicity, most hits filed as cytotoxic. S16 Pmp22-F2sN Schwann cells viability, CellTiter-Glo, 24 h; note: potency is the fitted concentration of half-maximal effect; % is set by controls: 0 for no effect and ±100 for the full control effect; nearly all actives have a fitted effect of over 65% in size
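S16 Schwann cells carrying the Pmp22-F2sN reporter, seeded in 1536-well format, were exposed to library compounds for 24 h at 37C. Viability was read as CellTiter-Glo luminescence after 15 min at room temperature.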
mTORC1 inh: inhibitors of mTORC1 signaling in Tsc2-/- p53-/- MEF cells; Tsc2-/- p53-/- MEF, phospho-rpS6 immunofluorescence/PI, 24 h; Potency, µM (doses to about 38.3 µM), without a hit: at the highest dose activity change, negative = inhibition, actives largely listed as inhibitors; actives 0.78% (n = 44,000);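 note: potency is the fitted concentration of half-maximal effect; plate controls were DMSO for no effect and rapamycin for full effect; nearly all actives have a fitted effect of over 50% in size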
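Read-out: phospho-S6 Alexa-488 intensity over PI intensity per well, scored as % active cells using thresholds from rapamycin (7.5 nM) and DMSO controls. Tsc2-/-, p53-/- MEFs exposed to compound for 24 h; PI cell count recorded as viability.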
PMP22 txn: PMP22 gene transcription modulation. S16 Pmp22-F2sN Schwann cells, FLuc/NLuc coincidence luminescence, 24 h. Potency, µM (doses to about 57.5 µM), for the others: at the top dose activity change, negative = inhibition, usual class: inhibitors. actives 2% (n = 43,000); active = clear falling dose curves in both reporters; inconclusive = both reporters move, but less clearly or upward; inactive = either reporter flat; the % is the NLuc reporter signal; note: potency is the fitted concentration of half-maximal effect; % is set by controls: 0 for no effect and ±100 for the full control effect
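Rat S16 Pmp22-F2sN cells, 500-1,000/well in phenol red-free DMEM + 10% FBS, compound-treated 24 h (37C, 5% CO2). Luminescence: FLuc read, Stop&Glo added, NLuc read.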
NLuc sat counter: inhibits NanoLuc at saturating substrate, PMP22 counter-screen | shares compounds with PMP22 txn | Secreted NLuc enzyme (filtered S16 cell medium), Nano-Glo luminescence | Potency, µM (titrated, usually from 57.5 µM), for inactives: at the top dose activity change, negative = inhibition, most hits filed as inhibitors | actives 4% (n = 690); note: potency is the fitted concentration of half-maximal effect; % is set by controls: 0 for no effect and ±100 for the full control effect
NLuc Km ctr: counter-screen for PMP22 expression modulators: NanoLuc inhibition at Km; secreted NLuc enzyme, coelenterazine luminescence, Km conditions; AID 1508639; Potency, µM (doses to about 57.5 µM), for inactives: at the highest dose activity change, negative = inhibition, hits mostly inhibitors; actives 5% (n = 690); shares compounds with PMP22 txn; note: potency is the fitted concentration of half-maximal effect; % is set by controls: 0 for no effect and ±100 for the full control effect
FLuc ctr PMP22: firefly luciferase enzyme inhibition artifact for PMP22 screen; AID 1508640; Potency, µM (highest dose often 57.5 µM), for inactives: top-dose activity, negative = inhibition, most hits filed as inhibitors; purified P. pyralis FLuc, luminescence, 10 min; shares compounds with PMP22 txn; 690 tested, under 10 active; note: % of control where 0% means no effect
Target sequence (P08659 whole entry, looked up): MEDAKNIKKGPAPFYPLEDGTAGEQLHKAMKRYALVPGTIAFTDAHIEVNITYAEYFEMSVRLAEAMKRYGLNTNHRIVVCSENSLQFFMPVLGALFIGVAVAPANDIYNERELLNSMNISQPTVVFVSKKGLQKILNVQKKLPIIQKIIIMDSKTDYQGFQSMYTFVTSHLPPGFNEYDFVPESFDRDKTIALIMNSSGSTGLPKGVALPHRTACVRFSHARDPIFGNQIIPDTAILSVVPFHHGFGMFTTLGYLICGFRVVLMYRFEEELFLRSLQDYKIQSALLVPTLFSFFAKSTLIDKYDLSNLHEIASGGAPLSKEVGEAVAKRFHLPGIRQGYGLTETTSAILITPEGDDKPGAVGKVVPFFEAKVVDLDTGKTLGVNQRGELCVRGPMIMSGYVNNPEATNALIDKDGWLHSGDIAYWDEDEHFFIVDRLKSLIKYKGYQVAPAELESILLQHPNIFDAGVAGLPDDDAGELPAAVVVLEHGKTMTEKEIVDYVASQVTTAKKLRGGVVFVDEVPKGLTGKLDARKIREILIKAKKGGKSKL
S16 F2sN tox cnf: confirmation of cytotoxicity in S16 Pmp22-F2sN Schwann cells (luciferase reporters placed in the Pmp22 gene) | shares compounds with PMP22 txn | S16 Schwann cells viability, CellTiter-Glo ATP luminescence, 24 h | Potency, µM (doses to about 57.5 µM), for inactives: at the top dose activity change, negative = viability loss, hits mostly cytotoxic | actives 7% (n = 690); note: potency is the fitted concentration of half-maximal effect; % is set by controls: 0 for no effect and ±100 for the full control effect
PMP22 txn conf: confirmation of modulators of PMP22 gene transcription in S16 cells. shares compounds with PMP22 txn. S16 Schwann cells Pmp22-F2sN, dual luciferase, 24 h. Potency, µM (highest dose often 57.5 µM), for the others: at the top dose activity change, negative = inhibition, actives largely listed as inhibitors. actives 22% (n = 690); active = clear falling dose curves in both reporters; inconclusive = both reporters move, but less clearly or upward; inactive = either reporter flat; the % is the FLuc reporter signal; note: potency is the fitted concentration of half-maximal effect
PMP22 HiBiT cnf: rat PMP22 protein level modulation, confirmatory. shares compounds with PMP22 txn. S16 Schwann cells Pmp22-HiBiT, luminescence, 48 h. Potency, µM (top dose mostly 27.9 µM), inactives show top-dose activity change, negative = inhibition, most hits filed as inhibitors. 95 tested, under 10 active. AID 1508647
Starred values were filed as active, the others as inactive. An excerpt weighted towards active compounds, which were near 3.2% of everything screened. Unless noted, calls come from the whole dose curve; as a rule, active = well fitted curve in the direction sought with a large enough effect; inconclusive = small, poorly fitted or top-dose-only effect, or another doubt; inactive = no such curve, though single readings can be large; an effect the other way counts as inactive or inconclusive.

What do the screens show for `Cc1noc(/C=C/c2ccccc2F)c1S(=O)(=O)N1CCC(C(=O)N2CCOc3ccccc32)CC1`?
p53null 39C kill: -4.9%; p53null 32C tox: -5.0%; S16 viability: 13.2%; mTORC1 inh: 5.5%; PMP22 txn: inconclusive

How did Cc1ccc(-c2cc(C(=O)NCCc3ccccc3)c3ccccc3n2)cc1C do in these assays?
p53null 39C kill: 10.2%; p53null 32C tox: -17.9%; S16 viability: -29.6%; mTORC1 inh: 11.1%; PMP22 txn: -75.5%

How did CC(=O)c1c(C)oc2ccc(N(C(=O)Oc3ccccc3)S(=O)(=O)c3ccccc3)cc12 do in these assays?
p53null 39C kill: 16.2%; p53null 32C tox: 7.0%; S16 viability: -7.9%; mTORC1 inh: 17.4%; PMP22 txn: inconclusive

How did Cc1ccc(S(=O)(=O)c2nnn3c2nc(NC2CCCCCC2)c2sccc23)cc1C do in these assays?
p53null 39C kill: 14.9%; p53null 32C tox: 7.5%; S16 viability: 0.7%; mTORC1 inh: -9.0%; PMP22 txn: 20µM*; NLuc sat counter: inconclusive; NLuc Km ctr: -4.2%; FLuc ctr PMP22: -7.9%; S16 F2sN tox cnf: 6.1%; PMP22 txn conf: 16.5µM*; PMP22 HiBiT cnf: inconclusive

How did O=S(=O)(c1ccccc1)n1nc(-c2ccc(Cl)cc2)nc1NCc1ccccc1 do in these assays?
p53null 39C kill: 8.1%; p53null 32C tox: 19.3%; S16 viability: inconclusive; mTORC1 inh: 14.7µM*; PMP22 txn: inconclusive

What do the screens show for `Cc1ccc(C(=O)COC(=O)C(Cc2c[nH]c3ccccc23)NC(=O)c2ccc(C(C)(C)C)cc2)cc1` (configuration not stated)?
p53null 39C kill: 28.9%; p53null 32C tox: 5.0%; S16 viability: 8.1%; mTORC1 inh: -4.7%; PMP22 txn: -35.7%

What do the screens show for `CCCS(=O)(=O)c1ncc(Cl)c(C(=O)Nc2c(C(=O)Nc3ccccc3)oc3ccccc23)n1`?
p53null 39C kill: 15.8µM*; p53null 32C tox: -29.1%; S16 viability: inconclusive; mTORC1 inh: 2.07µM*; PMP22 txn: 7.13µM*; NLuc sat counter: -13.4%; NLuc Km ctr: 1.37µM*; FLuc ctr PMP22: 5.6%; S16 F2sN tox cnf: 17.2µM*; PMP22 txn conf: 8.16µM*
